Measurements reported in the supplement of paper PMC4206461.

tested on: Pseudomonas aeruginosa PA14 dppA1-A5 penta mutant + pBBR5.DppA1 (PA14_58350); experiment: respiration area under curve with compound as sole nitrogen source, 24 h (OmniLog AUC (arbitrary units)); higher = more respiration / better utilisation as nitrogen source, active = 2000 or more
Procedure: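 Biolog Phenotype MicroArray plates PM6-PM8: each di/tripeptide is the sole nitrogen source. Tetrazolium reduction was read in the OmniLog for 24 h at 37°C and summarised as area under the respiration curve (arbitrary units). Values below 2000 count as no respiration. Strain is the SBP penta mutant complemented with DppA1 on a plasmid under its native promoter. Lys/His/Cys peptides are excluded.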

Respiration area under curve, inactive:
CC[C@H](C)[C@H](N)C(=O)N[C@@H](Cc1c[nH]c2ccccc12)C(=O)O (plate: PM6) 287, CC(C)C[C@@H](N)C(=O)N[C@H](CC(C)C)C(=O)O (plate: PM8) 0, CC(C)C[C@H](NC(=O)[C@@H](C)N)C(=O)O (plate: PM8) 286, CC[C@H](C)[C@H](N)C(=O)N[C@H](C(=O)O)[C@@H](C)CC (plate: PM6) 1010, N[C@@H](CC(=O)O)C(=O)N[C@@H](Cc1c[nH]c2ccccc12)C(=O)O (plate: PM6) 1340, CC(C)C[C@@H](N)C(=O)N[C@@H](Cc1ccc(O)cc1)C(=O)O (plate: PM8) 21.2, C[C@@H](N)C(=O)NCC(=O)NCC(=O)O (plate: PM8) 46.7, CSCC[C@H](N)C(=O)N[C@H](C(=O)O)[C@@H](C)O (plate: PM8) 1950, CSCC[C@H](NC(=O)CN)C(=O)O (plate: PM6) 50.7, CSCC[C@H](NC(=O)[C@@H](N)Cc1ccccc1)C(=O)O (plate: PM8) 805, CC(C)[C@H](NC(=O)CN)C(=O)O (plate: PM6) 1820

Respiration area under curve, active:
O=C(O)[C@@H]1CCCN1C(=O)[C@@H]1CCCN1 (plate: PM7) 8180, C[C@@H](N)C(=O)NCC(=O)O (plate: PM8) 5420, C[C@H](NC(=O)[C@@H](N)Cc1c[nH]c2ccccc12)C(=O)O (plate: PM7) 2360, CSCC[C@H](NC(=O)[C@@H](N)CCCN=C(N)N)C(=O)O (plate: PM6) 9220, CSCC[C@H](N)C(=O)N[C@@H](CC(=O)O)C(=O)O (plate: PM7) 4440, N[C@@H](Cc1ccc(O)cc1)C(=O)N[C@@H](Cc1ccccc1)C(=O)O (plate: PM7) 6470, CSCC[C@H](NC(=O)[C@@H](N)CO)C(=O)O (plate: PM7) 2590, C[C@H](NC(=O)CCN)C(=O)O (plate: PM8) 4280, N[C@@H](CO)C(=O)NCC(=O)O (plate: PM7) 6260, N[C@@H](Cc1ccccc1)C(=O)N[C@@H](CCC(=O)O)C(=O)O (plate: PM8) 2880, O=C(O)CC[C@H](NC(=O)[C@@H]1CCCN1)C(=O)O (plate: PM8) 5380, C[C@H](N)C(=O)N[C@H](C(=O)O)[C@@H](C)O (plate: PM6) 4830, NC(N)=NCCC[C@H](N)C(=O)N[C@@H](Cc1ccc(O)cc1)C(=O)O (plate: PM6) 8490, NC(N)=NCCC[C@H](N)C(=O)N[C@@H](CC(=O)O)C(=O)O (plate: PM6) 7970, CSCCC(N)C(=O)NC(CCCN=C(N)N)C(=O)O (stereo not given) (plate: PM7) 13200, CC[C@H](C)[C@H](N)C(=O)N[C@H](C(=O)O)C(C)C (plate: PM6) 2860, CC(C)C(NC(=O)C1CCCN1)C(=O)O (stereo not given) (plate: PM8) 5180, CC(C)[C@H](NC(=O)[C@@H](N)CCCN=C(N)N)C(=O)O (plate: PM6) 7530, CC(C)C[C@H](NC(=O)[C@@H](N)Cc1ccc(O)cc1)C(=O)O (plate: PM7) 6720, CC(C)[C@H](N)C(=O)N[C@@H](Cc1ccc(O)cc1)C(=O)N[C@H](C(=O)O)C(C)C (plate: PM8) 7350, C[C@H](N)C(=O)N[C@@H](Cc1ccccc1)C(=O)O (plate: PM6) 6990, O=C(O)[C@H](CO)NC(=O)[C@@H]1CCCN1 (plate: PM8) 5440, CC(C)[C@H](N)C(=O)N[C@@H](Cc1ccccc1)C(=O)O (plate: PM8) 5560, N[C@@H](CO)C(=O)N1CCC[C@H]1C(=O)O (plate: PM7) 12700, C[C@@H](O)[C@H](N)C(=O)NCC(=O)O (plate: PM7) 6220, CC[C@H](C)[C@H](N)C(=O)N[C@@H](CCC(N)=O)C(=O)O (plate: PM6) 5000, CC(C)C[C@H](NC(=O)[C@@H](N)CO)C(=O)O (plate: PM7) 6240, N[C@@H](Cc1ccc(O)cc1)C(=O)N[C@@H](Cc1ccc(O)cc1)C(=O)O (plate: PM7) 6170, CSCC[C@H](N)C(=O)N[C@H](C(=O)O)C(C)C (plate: PM7) 3360
